Experimental data as given in PubChem BioAssay.
Active and inactive are the calls of the source. Unless noted, how the calls were made is not given here.

What was measured:
[1] = compounds binding Alexa647 anti-His antibody – biochemical, small-molecule microarray, 635 nm fluorescence, artefact control for SMM control protein annotation, primary screen (AID 1128); settings: higher = more signal;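 further: score merges feature fluorescence with signal-to-noise for each printed compound spot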
[2] = system: Human papillomavirus type 1a E7 protein (residues 1-88); assay: HPV1a E7 small-molecule binders, primary screen, biochemical, small-molecule microarray, residues 1-88, 635 nm (AID 1129); settings: small-molecule microarray binding, fluorescence 635 nm; higher = more signal
[3] = target: Focal adhesion kinase 1 (Homo sapiens) (UniProt Q05397); assay: PTK2 protein binding on printed compound slides – biochemical, small-molecule microarray, 635/667 nm fluorescence, BSA, DTT, primary screen (AID 1130); settings: 635 nm fluorescence, higher = more signal;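 further: composite of spot emission at 667 nm and signal to noise over triplicate slides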
[4] = system: Fibrinogen (Alexa647-labelled); assay: Alexa647-fibrinogen binding to printed small molecules – biochemical, small-molecule microarray, 635/667 nm fluorescence, artefact control for SMM control-protein annotation, profiling panel (AID 1131); settings: fibrinogen-A647 binding fluorescence, higher = more signal;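 further: z-score merges 667 nm fluorescence with per-spot signal-to-noise over triplicate slides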
[5] = target: Follistatin (Homo sapiens) (UniProt P19883); assay: FST protein binding to printed compounds – biochemical, small-molecule microarray, 635/667 nm fluorescence, primary screen (AID 1132); settings: 635 nm fluorescence, higher = more signal
[6] = target: Fibroblast growth factor 2 (Homo sapiens) (UniProt P09038); assay: basic fibroblast growth factor binding to printed compounds – biochemical, small-molecule microarray, 635/667 nm fluorescence, primary screen (AID 1133); settings: FGF2, fluorescence 635/667, higher = more signal
[7] = JC-1 mitochondrial potential readout, lung cancer cells – cell-based, A549, JC-1 fluorescence, basal, 24 h, 100 nL, profiling panel (AID 1138); settings: higher = more signal;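 further: A549 lung adenocarcinoma cells under basal conditions with no added stimulus; test concentration not given here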
Lefty1 = Lefty1 protein binding to printed compounds – biochemical, small-molecule microarray, 635/667 nm fluorescence, primary screen (AID 1139); settings: fluorescence 635/667, higher = more signal
[8] = system: wheat germ agglutinin (Triticum aestivum), Alexa647-labelled; assay: Alexa647-WGA lectin binding to printed small molecules – biochemical, small-molecule microarray, 635/667 nm fluorescence, artefact control for SMM control-protein annotation, profiling panel (AID 1140); settings: WGA-A647 binding, 635 nm fluorescence, higher = more signal;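 further: score merges 667 nm feature emission with signal to noise over triplicate slides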
[9] = target: Luciferin 4-monooxygenase (Photinus pyralis) (UniProt P08659); assay: inhibition of purified Photinus pyralis luciferase – biochemical, luminescence, purified enzyme, 2006 set, primary screen (AID 1141); settings: purified firefly luciferase, SteadyGlo luminescence, 30 min; higher = more signal, called active from +8 up or from −8 down;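 further: cell-free assay with purified firefly luciferase at 100 ng per well in PBS; test concentration not given here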
[10] = system: Wnt5a (protein binding on small-molecule microarray); assay: small molecules binding Wnt5a protein – biophysical, small-molecule microarray, 635/667 nm fluorescence, primary screen (AID 1142); settings: 635 nm fluorescence, higher = more signal;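 further: fluorescence read at 667 nm with signal to noise per printed feature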
[11] = ATP-based viability of Huh7 replicon cells – cell-based, CellTiter-Glo luminescence, basal, 48 h, cytotoxicity control for HCV replication inhibitor project, primary screen (AID 1143); settings: higher = more signal, called active from +8 up or from −8 down;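 further: Huh7 hepatoma cells carrying a hepatitis C replication reporter with no stimulus; test concentration not given here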
[12] = Pseudomonas biofilm growth suppression – PAO1 strain, BacTiter-Glo luminescence, LB-PBS, primary screen (AID 1144); settings: P. aeruginosa PAO1 biofilm, 12 h, higher = more signal
[13] = basal CRE-LacZ reporter activity in PC12 – cell-based, unstimulated, primary screen (AID 1145); settings: no forskolin, luminescence, 4.5 h, higher = more signal, called active from +8 up or from −8 down
[14] = forskolin-driven CRE-LacZ activity in PC12 – cell-based, CRE-LacZ reporter, forskolin-stimulated, primary screen (AID 1146); settings: luminescence, 4.5 h, higher = more signal, called active from +8 up or from −8 down;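 further: PC12 cells with 6xCRE LacZ reporter stimulated by forskolin 10 µM; beta-galactosidase reporter signal reflecting CREB driven transcription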
[15] = target: Streptavidin (Streptomyces avidinii) (UniProt P22629); assay: compounds binding control protein streptavidin – biophysical, small-molecule microarray, 635/667 nm fluorescence, artefact control for SMM compound annotation, primary screen (AID 1147); settings: higher = more signal;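 further: signal reflects streptavidin binding to arrayed compounds as a control protein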
[16] = probe aInhba binding on compound microarray – biochemical, small-molecule microarray, 635/667 nm fluorescence, primary screen (AID 1148); settings: higher = more signal;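 further: score merges 667nm spot fluorescence with signal-to-noise for antibody binding to printed compounds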
Torsin-1A (Homo sapiens) [17] = target: Torsin-1A (Homo sapiens) (UniProt O14656); assay: TOR1A wild-type binding on microarray – cell lysate, small-molecule microarray, lysate, 635/667 nm, primary screen (AID 1149); settings: COS7 hTOR1A-WT lysate, 635 nm fluorescence, higher = more signal
Torsin-1A (Homo sapiens) [18] = target: Torsin-1A (Homo sapiens) (UniProt O14656); assay: torsin A mutant lysate binding on microarrays – cell lysate, small-molecule microarray, COS7 lysate, 635/667 nm fluorescence, primary screen (AID 1150); settings: COS7 hTOR1A mutant lysate, 635 nm fluorescence, higher = more signal;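 further: score pools 667 nm emission and signal to noise measuring lysate protein binding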
[19] = system: Sonic hedgehog protein (Shh); assay: Sonic hedgehog microarray binding compounds – biochemical, small-molecule microarray, 635/667 nm fluorescence, primary screen (AID 1151); settings: 635 nm fluorescence, higher = more signal;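 further: Shh protein binding to compounds spotted on small-molecule microarray slides; score combines spot fluorescence intensity with signal-to-noise across triplicate slides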

Chain of Luciferin 4-monooxygenase (Photinus pyralis) (P08659 whole entry, looked up): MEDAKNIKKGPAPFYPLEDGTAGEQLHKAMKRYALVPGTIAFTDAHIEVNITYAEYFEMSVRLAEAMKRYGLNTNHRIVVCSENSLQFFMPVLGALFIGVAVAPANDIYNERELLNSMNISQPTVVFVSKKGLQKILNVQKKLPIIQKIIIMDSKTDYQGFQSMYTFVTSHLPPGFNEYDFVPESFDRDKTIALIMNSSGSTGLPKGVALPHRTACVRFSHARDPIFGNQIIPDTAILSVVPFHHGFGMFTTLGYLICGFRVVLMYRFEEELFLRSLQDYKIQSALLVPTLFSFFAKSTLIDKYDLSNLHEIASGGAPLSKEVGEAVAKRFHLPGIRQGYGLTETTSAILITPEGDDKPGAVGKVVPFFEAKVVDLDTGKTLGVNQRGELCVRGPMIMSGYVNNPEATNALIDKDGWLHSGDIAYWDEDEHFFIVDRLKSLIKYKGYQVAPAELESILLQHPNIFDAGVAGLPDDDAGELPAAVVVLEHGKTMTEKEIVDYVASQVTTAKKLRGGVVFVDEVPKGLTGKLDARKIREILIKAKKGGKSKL
Chain of Torsin-1A (Homo sapiens) (O14656 whole entry, looked up): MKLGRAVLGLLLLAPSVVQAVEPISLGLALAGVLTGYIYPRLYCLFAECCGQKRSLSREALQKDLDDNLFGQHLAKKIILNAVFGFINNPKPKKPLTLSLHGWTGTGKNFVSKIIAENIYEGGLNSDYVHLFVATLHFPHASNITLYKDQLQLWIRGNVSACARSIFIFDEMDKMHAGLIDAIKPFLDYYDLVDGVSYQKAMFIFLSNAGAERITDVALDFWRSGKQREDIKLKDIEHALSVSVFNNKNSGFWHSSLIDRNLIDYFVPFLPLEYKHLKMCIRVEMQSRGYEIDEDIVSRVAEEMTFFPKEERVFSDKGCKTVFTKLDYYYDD
Chain of Focal adhesion kinase 1 (Homo sapiens) (Q05397 whole entry, looked up): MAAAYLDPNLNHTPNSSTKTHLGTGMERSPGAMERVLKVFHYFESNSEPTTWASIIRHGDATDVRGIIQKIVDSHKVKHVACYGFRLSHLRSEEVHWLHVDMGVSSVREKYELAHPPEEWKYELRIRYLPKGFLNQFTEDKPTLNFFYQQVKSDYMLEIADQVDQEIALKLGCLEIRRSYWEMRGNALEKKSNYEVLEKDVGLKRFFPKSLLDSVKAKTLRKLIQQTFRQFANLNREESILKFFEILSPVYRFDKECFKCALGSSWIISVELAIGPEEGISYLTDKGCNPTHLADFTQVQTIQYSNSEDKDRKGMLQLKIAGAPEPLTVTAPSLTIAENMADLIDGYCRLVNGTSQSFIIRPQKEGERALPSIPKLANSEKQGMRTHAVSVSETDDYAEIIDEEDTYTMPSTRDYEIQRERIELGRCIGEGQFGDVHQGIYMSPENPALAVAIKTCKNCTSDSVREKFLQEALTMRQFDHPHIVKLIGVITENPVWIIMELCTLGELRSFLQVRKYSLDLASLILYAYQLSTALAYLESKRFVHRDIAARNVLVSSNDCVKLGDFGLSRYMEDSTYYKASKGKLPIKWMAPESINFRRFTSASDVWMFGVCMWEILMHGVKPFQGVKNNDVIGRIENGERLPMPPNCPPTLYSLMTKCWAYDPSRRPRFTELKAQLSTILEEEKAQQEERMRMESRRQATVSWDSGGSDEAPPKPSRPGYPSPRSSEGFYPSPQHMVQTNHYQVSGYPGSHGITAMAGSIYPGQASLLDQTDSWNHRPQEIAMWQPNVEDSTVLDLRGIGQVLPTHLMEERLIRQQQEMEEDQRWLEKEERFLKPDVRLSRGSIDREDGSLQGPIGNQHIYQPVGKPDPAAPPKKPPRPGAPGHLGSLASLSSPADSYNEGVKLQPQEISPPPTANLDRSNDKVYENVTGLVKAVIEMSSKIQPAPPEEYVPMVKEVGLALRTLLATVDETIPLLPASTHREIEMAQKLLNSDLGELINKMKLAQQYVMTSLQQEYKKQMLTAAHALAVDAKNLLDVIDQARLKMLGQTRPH
Chain of Follistatin (Homo sapiens) (P19883 whole entry, looked up): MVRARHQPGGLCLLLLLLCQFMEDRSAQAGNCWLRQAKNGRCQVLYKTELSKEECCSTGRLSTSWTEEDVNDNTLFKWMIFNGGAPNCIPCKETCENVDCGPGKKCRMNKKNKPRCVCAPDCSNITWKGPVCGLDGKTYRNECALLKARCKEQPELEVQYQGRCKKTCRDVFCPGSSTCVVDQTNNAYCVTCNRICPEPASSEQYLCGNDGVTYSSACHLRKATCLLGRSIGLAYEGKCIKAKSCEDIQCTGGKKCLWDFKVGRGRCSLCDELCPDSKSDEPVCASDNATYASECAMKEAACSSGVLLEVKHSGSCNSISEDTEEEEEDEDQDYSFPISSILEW
Chain of Streptavidin (Streptomyces avidinii) (P22629 whole entry, looked up): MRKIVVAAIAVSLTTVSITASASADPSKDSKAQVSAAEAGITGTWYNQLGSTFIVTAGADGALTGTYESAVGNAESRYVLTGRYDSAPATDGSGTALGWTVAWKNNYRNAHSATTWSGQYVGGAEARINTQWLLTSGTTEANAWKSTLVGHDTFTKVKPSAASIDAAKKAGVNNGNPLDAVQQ
Chain of Fibroblast growth factor 2 (Homo sapiens) (P09038 whole entry, looked up): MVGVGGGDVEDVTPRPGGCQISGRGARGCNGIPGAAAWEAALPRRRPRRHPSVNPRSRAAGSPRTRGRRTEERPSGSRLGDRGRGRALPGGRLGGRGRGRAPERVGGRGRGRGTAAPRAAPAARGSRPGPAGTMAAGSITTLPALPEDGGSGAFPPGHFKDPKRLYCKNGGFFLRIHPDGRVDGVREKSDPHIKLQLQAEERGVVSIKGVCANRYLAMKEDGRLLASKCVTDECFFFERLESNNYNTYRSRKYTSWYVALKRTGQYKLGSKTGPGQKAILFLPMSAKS

Structure (SMILES) | composite z-score [1] | composite z-score [2] | composite z-score [3] | composite z-score [4] | composite z-score [5] | composite z-score [6] | z-score [7] | composite z-score (Lefty1) | composite z-score [8] | z-score [9] | composite z-score [10] | z-score [11] | z-score [12] | z-score [13] | z-score [14] | composite z-score [15] | composite z-score [16] | composite z-score (Torsin-1A (Homo sapiens) [17]) | composite z-score (Torsin-1A (Homo sapiens) [18]) | composite z-score [19]
O=C1CCCC=C1C(O)CCOC(c1ccccc1)(c1ccccc1)c1ccccc1 (stereo not given) | -0.545 | -0.228 | -0.0057 | -0.302 | 0.0573 | 0.058 | -0.228 | 0.458 | -0.129 | -0.395 (inactive) | -0.263 | -1.32 (inactive) | 1.33 (inactive) | -0.344 (inactive) | 1.57 (inactive) | -0.328 | -0.128 | -0.981 | -0.0854 | 0.489
CC(C)CON=C1C[C@@H](O)[C@@H](O)[C@@H]2[C@@H]3C(=O)N(c4cccc(Oc5ccccc5)c4)C(=O)[C@@H]3CC[C@@H]12 | 0.89 | 0.762 | 0.0599 | 1.02 | 0.266 | 0.314 | -0.289 | 0.13 | 0.561 | -0.172 (inactive) | 0.0462 | -1.26 (inactive) | 0.272 (inactive) | -0.11 (inactive) | 0.0421 (inactive) | 0.977 | -0.016 | 0.486 | 0.181 | 1.7
CC(C)=CCCC(C)=CCON=C1C[C@@H](O)[C@@H](O)[C@@H]2[C@@H]3C(=O)N(c4ccc(F)cc4F)C(=O)[C@@H]3CC[C@@H]12 | 0.0658 | -0.167 | 0.121 | 0.89 | 1.04 | 0.393 | -0.913 | 1.27 | 1.06 | 1.03 (inactive) | 0.291 | -1.52 (inactive) | -0.665 (inactive) | 1.24 (inactive) | 0.671 (inactive) | 1.45 | -0.152 | 0.815 | -0.0827 | 1.97
CCOC(=O)NN=C1C[C@@H](O)[C@@H](O)[C@@H]2[C@@H]3C(=O)N(Cc4ccc5c(c4)OCO5)C(=O)[C@@H]3CC[C@H]12 | -0.0164 | 0.117 | -0.243 | 0.785 | -0.176 | -0.289 | 0.0318 | 0.285 | 0.559 | 1.12 (inactive) | -0.193 | -0.136 (inactive) | 1.46 (inactive) | -0.658 (inactive) | 0.619 (inactive) | -0.563 | -0.128 | -0.566 | -0.282 | 0.14
COc1cccc([C@@H]2Oc3ccc(OC)cc3C(=O)[C@H]2O)c1 | 0.575 | 0.193 | 0.0207 | 0.823 | 0.536 | 0.449 | -1.54 | 0.678 | -0.173 | -1.6 (inactive) | 0.115 | -4.86 (inactive) | -1.15 (inactive) | 5.45 (inactive) | -0.344 (inactive) | 2.33 | -0.152 | 0.496 | 0.42 | 0.813
CCOC(=O)[C@H](Cc1ccccc1)NC(=O)CCC1CC(OC(=O)NCCc2ccc(F)cc2)CC2(CCCC(COC(=O)NCCOC)O2)O1 (stereo not given in full) | 0.384 | 1.17 | 2.79 | 0.916 | 1.01 | 0.557 | 0.671 | 1.26 | 0.526 | -0.24 (inactive) | 1.58 | -0.326 (inactive) | -0.852 (inactive) | 0.473 (inactive) | -0.728 (inactive) | 1.19 | 0.122 | 0.998 | 0.753 | 0.784
COC(=O)CC=C[C@@H](C)[C@@H](C=NO[C@H](C)c1cn([C@H](CO)Cc2ccccc2)nn1)OC | 3.43 | 0.544 | -0.144 | 0.236 | 0.517 | 0.827 | -0.826 | 0.71 | 0.268 | -0.165 (inactive) | 0.247 | -0.742 (inactive) | 0.226 (inactive) | 0.359 (inactive) | 0.303 (inactive) | 0.21 | -0.128 | 1.09 | 1.78 | 1.08
CC(C)CCN1CCc2nc(COc3ccccc3)c3c(c2C1)CO[C@@H](C)C3 | 0.683 | 0.132 | 0.233 | 0.602 | 0.0413 | -0.0961 | 1.71 | 0.0377 | 0.451 | -0.781 (inactive) | 0.0335 | -0.265 (inactive) | -0.372 (inactive) | 3.36 (inactive) | -1.3 (inactive) | 0.414 | 0.0649 | 0.335 | 0.434 | -0.284
CCOC(=O)[C@H](Cc1ccccc1)NC(=O)CCC1CC(OC(=O)NCCc2ccc(F)cc2)CC2(CCCC(COC(=O)NCCCN3CCCC3=O)O2)O1 (stereo not given in full) | 0.688 | 0.902 | 0.494 | 0.552 | 0.578 | 0.37 | 0.837 | 0.461 | 0.374 | -0.241 (inactive) | 0.126 | -1.04 (inactive) | -1.68 (inactive) | -0.165 (inactive) | 0.0137 (inactive) | 0.625 | -0.206 | 0.144 | 0.321 | 0.733
CO[C@@H]1COC(=O)[C@@H](C)COC(=O)[C@@H](C)NC(=O)CC=C[C@@H]1C | 0.548 | -0.727 | -0.149 | -1.27 | 0.679 | 1.7 | -1.24 | 1.43 | 0.224 | 0.138 (inactive) | 0.102 | -4.69 (inactive) | -2.01 (inactive) | -0.129 (inactive) | -0.694 (inactive) | -0.457 | -0.246 | 1.65 | 0.717 | 1.51
